Laboratory results as given in PubChem BioAssay AID492998 (Southern Research Specialized Biocontainment Screening …, 2010).
Hit rate of the full screen: of about 2,300 compounds, about 550 (24%) were called active. How the calls were made is not given here. A selection follows. Entries with a potency or affinity are not part of this list.

Experiment: Vero E6 cell cytotoxicity, dose response, cytotoxicity control for non-replicating M. tuberculosis project, secondary assay (AID 492998);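 further: 100% = vehicle-treated cells and 0% = background wells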
Details: series mostly up to 20 µM; viability: at the top concentration

Row | Structure (SMILES) | viability
1 | COc1ccc(COc2cccc(C=O)c2)cc1 | 95.5% (inactive)
2 | CCc1ccccc1NC(=O)C1COc2ccccc2O1 (stereo unspecified) | 118% (inactive)
3 | O=C(OCc1cccc(F)c1)c1ccc2c(=O)n3c(nc2c1)CCC3 | 95.5% (inactive)
4 | Cc1c(Cl)cccc1NC(=O)C(=O)NNC(=O)c1ccccc1F | 83.8% (inactive)
5 | COc1cccc(N2C(=O)NC(=O)/C(=C/c3ccc([N+](=O)[O-])s3)C2=O)c1 | 101% (inactive)
6 | c1ccc2sc(SCc3ccc(-c4nnco4)cc3)nc2c1 | 97.1% (inactive)
7 | Oc1c(Br)cc(Br)cc1/C=N/c1nccs1 | 98.2% (inactive)
8 | C/C(=N\NC(=O)c1nn(C)cc1Cl)c1ccncc1 | 112% (inactive)
9 | Cc1cc(N2CCC(C)CC2)nc(-n2nc(C)cc2C)n1 | 72.8% (inactive)
10 | CCOc1ccc(NC(=O)Cn2sc3nc(C)cc(C)c3c2=O)cc1 | 86.1% (inactive)
11 | CC(=O)c1ccc(OC(=O)c2ccc(-n3nc(C)cc3C)cc2)cc1 | 95.6% (inactive)
12 | CCOc1ccc(OCC(=O)Nc2ccc(OC)cc2)cc1 | 95.9% (inactive)
13 | CC1(C)OC(c2ccccc2)=C/C(=C\C=N\NC(=O)c2ccncc2)O1 | 91.2% (inactive)
14 | COc1ccc(N2CCN(CC(=O)NC(=O)NC(C)(C)C)CC2)cc1 | 94.7% (inactive)
15 | CN(C(=O)COC(=O)c1ccc([N+](=O)[O-])cc1Cl)C1CCCCC1 | 102% (inactive)
16 | O=C(N/N=C/c1ccc[nH]1)c1ccc(Cl)cc1 | 99.1% (inactive)
17 | Cc1ccc(O)c(C(=O)c2cc(C#N)c(=O)n(-c3nccs3)c2)c1 | 70.9% (inactive)
18 | O=C(CC1CCCC1)OCn1nnc2ccccc2c1=O | 102% (inactive)
19 | COc1ccc(-n2c3c(cc(C(=O)NNc4ccccc4)c2=O)C(=O)CC(C)(C)C3)cc1 | 102% (inactive)
20 | CCOC(=O)Cc1cc(=O)n2[nH]cc(-c3ccc(Cl)cc3)c2n1 | 94.1% (inactive)
21 | CCOC(=O)C1(O)CC(C)=NN1C(=O)c1cccc(Br)c1 (stereo unspecified) | 104% (inactive)

Row | Structure (SMILES) | viability
22 | CCOC(=O)c1c(C)nc2c3ccccc3ccn12 | 106% (inactive)
23 | CCOC(=O)Cc1ccc(NCc2ccc(Cl)cc2)cc1 | 93.4% (inactive)
24 | CCOc1ccc(NC(=O)CCc2ccc(C)o2)cc1 | 111% (inactive)
25 | CC(C)(C)NC(=O)C(=O)NNC(=O)COc1ccc(Br)cc1 | 95.2% (inactive)
26 | O=C(COC(=O)c1cccc(C(F)(F)F)c1)NCc1ccccc1 | 98.9% (inactive)
27 | CCOC(=O)COc1ccc2c(c1)c(C(=O)OCC)c(C)n2CC | 95.5% (inactive)
28 | CCCCN1CCC(O)(c2ccccc2)C(C(=O)c2ccccc2)C1 (stereo unspecified) | 79.3% (inactive)
29 | CCOc1c(OC(C)=O)ccc(/C=C2\N=C(SCC)SC2=O)c1[N+](=O)[O-] | 101% (inactive)
30 | O=Cc1ccc(OC2OCCOC2Oc2ccc(C=O)cc2)cc1 (stereo unspecified) | 108% (inactive)
31 | Cc1cc2nc(CSc3ccc(Cl)cc3)cc(=O)n2[nH]1 | 99% (inactive)
32 | COc1cccc2cc(-c3nc4ccccc4o3)c(=O)oc12 | 92.9% (inactive)
33 | CS(=O)(=O)Cc1nc2ccccc2oc1=O | 79.7% (inactive)
34 | O=C(CCN1CCN(C/C=C/c2ccccc2)CC1)Nc1ccc(Cl)cc1 | 87.6% (inactive)
35 | Cc1ccc(-c2nnc(COC(=O)c3cccs3)o2)cc1 | 102% (inactive)
36 | CCOC(=O)C(=NCCOC)NNc1cc(Cl)ccc1Cl | 106% (inactive)
37 | O=C(COc1ccccc1)NCCSCc1ccc(Cl)cc1 | 97.8% (inactive)
38 | OC(COc1ccc2ccccc2c1Br)Cn1ccnc1 (stereo unspecified) | 89.5% (inactive)
39 | OC(COc1ccccc1Cl)CN1CCN(CC(O)COc2ccccc2Cl)CC1 (stereo unspecified) | 85.3% (inactive)
40 | Cc1cccc(OCC(O)Cn2c(=N)n(Cc3ccccc3)c3ccccc32)c1 (stereo unspecified) | 75% (inactive)
41 | CC(=O)n1cc(/C=C2/N=C(c3ccccc3)OC2=O)c2ccccc21 | 98.1% (inactive)
42 | COc1cc(C(=O)ON=C2C=C(C)C(=O)C(C)=C2)cc(OC)c1OC | 86.3% (inactive)

Row | Structure (SMILES) | viability
43 | CCOCC(=O)Nc1ccc(C)c(Cl)c1 | 106% (inactive)
44 | Cc1cc(NC(=O)COC(=O)COc2ccc(C(=O)c3ccccc3)cc2)no1 | 95.8% (inactive)
45 | O=C(O)c1ccc(NCc2ccc(Br)cc2)cc1 | 105% (inactive)
46 | CC(=O)Nc1ccc(NC(=O)[C@@H]2CCCC[C@@H]2C(=O)O)cc1 | 100% (inactive)
47 | O=C(COc1ccc2ccccc2c1)N1CCCC1 | 89% (inactive)
48 | Nc1c(Cl)cc(Cl)cc1C(=O)OCC(=O)N1CCCC1 | 78.2% (inactive)
49 | CCOC(=O)c1ccc(-c2ccc(C(=O)Nc3cccnc3)o2)cc1 | 88.4% (inactive)
50 | CCC(C)NCCOc1ccc(C(C)(C)c2ccccc2)cc1 (stereo unspecified) | 79.9% (inactive)
51 | CCOC(=O)C1CCCN(Cc2ccc(OCc3ccccc3)cc2)C1 (stereo unspecified) | 96.5% (inactive)
52 | CN=C1S/C(=C\c2ccc(OCC(=O)OC)c(OC)c2)C(=O)N1C | 82% (inactive)
53 | CC(C)CSc1nnc2c3ccccc3n(C)c2n1 | 85.3% (inactive)
54 | CC(C)[C@@H]1CC[C@@H](C)C[C@H]1OC(=O)C[n+]1cc(-c2ccc(Cl)cc2)n2c1CCCCC2 | 100% (inactive)
55 | COc1ccc(NC(=O)c2cc3ccccc3o2)cc1 | 90.1% (inactive)
56 | CCCn1nnnc1NCc1ccc(C(C)C)cc1 | 97.6% (inactive)
57 | CCc1nonc1NC(=O)COc1ccc(Cl)c(C)c1 | 101% (inactive)
58 | O=C1/C(=C/c2ccccn2)COc2ccccc21 | 78.1% (inactive)
59 | Cn1nnc(NC(=O)COc2ccc(C3CCCCC3)cc2)n1 | 110% (inactive)
60 | O=C(NCc1ccc(F)cc1)c1cnccn1 | 98.9% (inactive)
61 | O=C(Oc1ccccc1)c1ccc(COC(=O)c2cnccn2)cc1 | 94.8% (inactive)
